Results as given in PubChem BioAssay AID1159580 (chemical genetic matrix, 2015).
The campaign covered roughly 5,500 compounds. About 2,000 (36%) were called active. Inconclusive results (about 18%) are left out. No stated cut-off is given here; in the data, active means normalized growth mostly below about 0.91 (no sharp cut-off); inconclusive means no clear call, values can overlap the other calls; inactive means mostly above about 0.92. The list shows a part of the results.

Experiment: chemical genetic growth profiling, strain panel (AID 1159580);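 further: tested at 20 µM; growth read once vehicle control cultures reached saturation at 30 °C; 1 = growth at the plate median or of vehicle wells; lower values mean less growth of the strain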
Conditions: S. cerevisiae deletion strains, growth OD

Measured: normalized growth

CCn1cnc2c(Nc3cccc(Cl)c3)nc(N[C@@H]3CCCC[C@@H]3N)nc21
inactive: locus YAL013W, strain DEP1, active compounds read low 0.985 | locus YAL040C, strain CLN3, active compounds read low 1.02 | locus YCL061C, strain MRC1 (second series), active compounds read low 0.998 | locus YDR363W, strain ESC2, active compounds read low 0.993 | locus YER002W, strain NOP16, active compounds read low 1.03 | locus YGR078C, strain PAC10, active compounds read low 1.01 | locus YGR229C, strain SMI1, active compounds read low 0.993 | locus YMR263W, strain SAP30, active compounds read low 1 | locus YNL175C, strain NOP13, active compounds read low 1.08 | locus YNL224C, strain SQS1, active compounds read low 1.04 | locus YOR083W, strain WHI5 (second series), active compounds read low 0.991 | locus YPL241C, strain CIN2, active compounds read low 1.01
